Most compounds without a hit are left out; they make up all but 2.3% or so of the library.
UBC13 inh: human UBC13 polyubiquitination inhibition | P61088 | inhibition, % at 20 µM | actives 0.47% (n = 330,000) | UBC13 polyubiquitin chain formation, TR-FRET; in the data active means inhibition above about 45%, passing the limit was not always enough
Target sequence (P61088 whole entry, looked up): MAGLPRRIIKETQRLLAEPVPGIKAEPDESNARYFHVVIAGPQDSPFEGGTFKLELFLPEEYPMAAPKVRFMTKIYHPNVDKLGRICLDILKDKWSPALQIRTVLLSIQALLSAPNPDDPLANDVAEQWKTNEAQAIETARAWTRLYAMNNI
MEKK2wt PB1 HTS: raises or lowers MEK5 binding to wildtype human MEKK2 PB1 domain | Q9Y2U5 | bead flow cytometry, Alexa488-MEK5 binding to MEKK2 WT; actives lie on both sides | binding response (% of control), % at 10 µM | actives 1.1% (n = 290,000) | AID 1531; in the data active means binding response below about 67% or above about 130%
MEKK3 PB1 HTS: MEKK3-MEK5 PB1 interaction, increase or decrease; binding response (% of control), % at 10 µM; actives 1.4% (n = 290,000); bead-based flow cytometry, Alexa488-MEK5 binding to MEKK3; actives lie on both sides; 0 = blocked by unlabeled MEK5, 100 = vehicle;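 active means binding response more than 3 SD above or below the average of its plate-row segment, actives on both sides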;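 further: Alexa488 bead fluorescence after subtracting the streptavidin-only scavenger bead signal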
Target sequence (Q99759 whole entry, looked up): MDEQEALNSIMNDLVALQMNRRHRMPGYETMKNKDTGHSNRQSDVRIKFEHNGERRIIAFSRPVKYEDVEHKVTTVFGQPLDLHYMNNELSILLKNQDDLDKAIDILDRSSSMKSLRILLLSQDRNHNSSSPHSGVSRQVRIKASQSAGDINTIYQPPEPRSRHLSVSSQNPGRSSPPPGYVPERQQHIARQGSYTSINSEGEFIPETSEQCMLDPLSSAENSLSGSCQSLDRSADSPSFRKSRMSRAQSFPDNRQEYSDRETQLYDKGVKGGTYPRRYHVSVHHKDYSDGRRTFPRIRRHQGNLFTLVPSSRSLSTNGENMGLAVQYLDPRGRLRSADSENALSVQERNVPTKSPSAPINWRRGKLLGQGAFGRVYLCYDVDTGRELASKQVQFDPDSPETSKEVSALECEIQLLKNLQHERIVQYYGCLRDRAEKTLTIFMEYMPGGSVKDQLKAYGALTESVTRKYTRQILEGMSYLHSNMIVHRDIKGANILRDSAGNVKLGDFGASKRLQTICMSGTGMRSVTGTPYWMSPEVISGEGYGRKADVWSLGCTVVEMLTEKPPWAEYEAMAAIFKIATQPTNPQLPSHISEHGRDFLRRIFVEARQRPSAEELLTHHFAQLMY
MEKK2mut PB1 HTS: signal of MEK5 binding to mutant human MEKK2 PB1 domain; bead flow cytometry, Alexa488-MEK5 binding to MEKK2 mutant; percent response, % at 10 µM; actives 0.35% (n = 290,000); in the data active means percent response above about 24%, passing the limit was not always enough
MEKK2wt confirm: raises or lowers MEK5 binding to wildtype human MEKK2, retest; AID 1892; shares compounds with MEKK3 PB1 HTS; actives 2.4% (n = 5,900); binding response (% of control), % at 10 µM; bead flow cytometry, Alexa488-MEK5 binding to MEKK2 WT; actives lie on both sides; in the data active means binding response below about 16% or above about 210%; inactive means in between
MEKK2mut confirm: signal of MEK5 binding to mutant human MEKK2, retest; shares compounds with MEKK3 PB1 HTS; bead flow cytometry, Alexa488-MEK5 binding to MEKK2 mutant; percent response, % at 10 µM; actives 2% (n = 5,900); in the data active means percent response mostly above about 71%, no sharp cut-off; inactive means mostly below about 38%;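 further: higher means compound restores mutant binding toward wildtype level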
MEKK3 confirm: MEKK3-MEK5 PB1 inhibition, single concentration confirmation; shares compounds with MEKK3 PB1 HTS; bead flow cytometry, Alexa488-MEK5 binding to MEKK3; stronger effect = lower value; binding response (% of control), % at 10 µM; actives 1.8% (n = 5,900); AID 1894;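 active means binding response below 72% of control, or above a set upper limit, though filed actives all read lower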
Of the large screens only hits and unclear results are named; the others gave an inactive call (follow-up assays come after a bar, where shown); ! = not confirmed by another sample; [ ] = another dose, or the depositor's remark.

O=C(NNC(=O)c1cc(-c2ccncc2)nc2ccccc12)c1cccc(Cl)c1	none (no result: MEKK2wt PB1 HTS, MEKK3 PB1 HTS, MEKK2mut PB1 HTS)
CCN(c1ccc(N=Cc2c(O)n(Cc3ccc(OC)cc3)c(=O)c3ccccc23)cc1)C(C)C	MEKK3 PB1 HTS 56.0[inhibitor], MEKK2mut PB1 HTS 175.0 (no result: UBC13 inh, MEKK2wt PB1 HTS) | MEKK2wt confirm inactive | MEKK2mut confirm inactive | MEKK3 confirm inactive
CCC1CN(C(=O)N2CCC(C(=O)NCc3ccc(F)cc3)CC2)c2ccccc2O1 (centres undefined)	none
COc1cc2[nH]c3c(=O)n(N)c(=O)[nH]c3c2cc1OC	none
O=C(O)c1ccccc1C(=O)NCc1c(Cl)cccc1Sc1ccc(Cl)cc1	none
Cc1c(Cl)cccc1NC(=S)NC1CCN(Cc2ccccc2)CC1	none
CCCn1c(SCC(=O)O)nc2ccccc21	none
COc1cc(Cl)c(C)cc1NC(=O)CN1C(=O)C2CC=CCC2C1=O (centres undefined)	none (no result: MEKK2wt PB1 HTS, MEKK3 PB1 HTS, MEKK2mut PB1 HTS)
O=C(COC(=O)C1CCN(c2ccc(C(F)(F)F)cn2)CC1)NCc1cccc(Cl)c1	none (no result: MEKK2wt PB1 HTS, MEKK3 PB1 HTS, MEKK2mut PB1 HTS)
CN(C)CCCN1c2ccccc2Sc2ccc(C(F)(F)F)cc21	MEKK2wt PB1 HTS 154 | MEKK2wt confirm inactive | MEKK2mut confirm inactive | MEKK3 confirm inactive
OC(COc1cccc2ccccc12)CN1CCN(c2ccc(Cl)cc2)CC1 (centres undefined)	MEKK2wt PB1 HTS 144! | MEKK2wt confirm inactive | MEKK2mut confirm inactive | MEKK3 confirm inactive
CNC(=O)C(=O)Nc1ccc(C)cc1C	none
CCN(CC)C(=O)CC(c1cc(OC)c(OC)c(OC)c1)c1c(OC)cc(OC)c2ccc(=O)oc12 (centres undefined)	MEKK2wt PB1 HTS 151 | MEKK2wt confirm inactive | MEKK2mut confirm inactive | MEKK3 confirm inactive
CC1(C)NC(=O)N(CC(=O)OCC(=O)c2ccc(Br)s2)C1=O	none (no result: MEKK2wt PB1 HTS, MEKK3 PB1 HTS, MEKK2mut PB1 HTS)
Cc1ccc(CNC(=O)C(=O)NCC2OCCN2C(=O)c2cccs2)cc1 (centres undefined)	MEKK3 PB1 HTS 135.0 | MEKK2wt confirm inactive | MEKK2mut confirm inactive | MEKK3 confirm inactive
CN1CCN(C(=O)CCN2C(=O)/C(=C\c3ccccc3F)SC2=S)CC1	none
O=C(NCCCN1CCCC1=O)c1cc(-c2cccnc2)nc2ccc(Cl)cc12	MEKK3 PB1 HTS 70.0[inhibitor] | MEKK2wt confirm inactive | MEKK2mut confirm inactive | MEKK3 confirm inactive
Cc1ccsc1/C=N/N1CCN(C2c3ccccc3-c3ccccc32)CC1	MEKK3 PB1 HTS 82[inhibitor] | MEKK2wt confirm inactive | MEKK2mut confirm inactive | MEKK3 confirm inactive
CCOc1ccccc1N/C(=N/c1nc(C)cc(C)n1)NC(=O)Nc1ccc(Cl)c(Cl)c1	MEKK3 PB1 HTS 72[inhibitor] | MEKK2wt confirm inactive | MEKK2mut confirm inactive | MEKK3 confirm inactive
Cc1cc(NC(=O)CCSc2ccccc2)ccc1Br	MEKK3 PB1 HTS 133.0 | MEKK2wt confirm inactive | MEKK2mut confirm inactive | MEKK3 confirm inactive
COc1cccc(CN(C)C(=O)COc2ccc(C(=O)c3ccc(Cl)cc3)cc2)c1OC	none
CCC(C(=O)NC1CCCC1)N(C(=O)Cn1nnc(-c2cccs2)n1)c1cnc2ccccc2c1 (centres undefined)	none
CC1=NN(S(=O)(=O)c2ccc(Cl)cc2Cl)C(=O)c2ccccc2O1	none
O=C(O)c1ccc(CNCc2cccc(Oc3ccccc3)c2)cc1	none
O=C(NCCN1CCCCCC1)c1ccc(N2CCCC2=O)cc1	MEKK2wt PB1 HTS 145.0 | MEKK2wt confirm inactive | MEKK2mut confirm inactive | MEKK3 confirm inactive
COc1cc(OC)c2c(C)cc(=O)oc2c1C(CCN1CCOCC1)c1ccc(N(C)C)cc1 (centres undefined)	none
Cc1ccc(C)c(NC(=O)C(=O)NCC2CCCN2S(=O)(=O)c2cccs2)c1 (centres undefined)	none (no result: MEKK2wt PB1 HTS, MEKK3 PB1 HTS, MEKK2mut PB1 HTS)
Cc1oc(-c2ccc(Cl)cc2)cc1C(=O)NC1CCN(Cc2ccccc2)CC1	MEKK2wt PB1 HTS 175 | MEKK2wt confirm inactive | MEKK2mut confirm inactive | MEKK3 confirm inactive
CC(C)[C@H](NC(=O)OCc1ccccc1)C(=O)N[C@@H](Cc1c[nH]c2ccccc12)C(=O)O	none (no result: MEKK2wt PB1 HTS, MEKK3 PB1 HTS, MEKK2mut PB1 HTS)
CN(C(=O)c1ccc(NC(=O)Cc2ccc([N+](=O)[O-])cc2)cc1)C1CC1	none (no result: MEKK2wt PB1 HTS, MEKK3 PB1 HTS, MEKK2mut PB1 HTS)
CN(C)c1ccc(NC(=O)CN2CCC(O)(c3ccccc3)CC2)cc1	MEKK3 PB1 HTS 1.0[inhibitor] (no result: MEKK2wt PB1 HTS) | MEKK2wt confirm inactive | MEKK2mut confirm inactive | MEKK3 confirm 69
O=C(O)CS(=O)CC(=O)Nc1cccc(C(F)(F)F)c1 (centres undefined)	none
C=CCOc1ccc(/C=N/NC(=O)CN2CCCCC2)cc1OC	none
CCn1cc(/C=N/NS(=O)(=O)c2ccc(OC)cc2)c(C)n1	none
CC1CCC(NC(=O)c2ccc(/C=C3\Oc4ccccc4N(C)C3=O)cc2)CC1 (centres undefined)	MEKK3 PB1 HTS 139.0 (no result: UBC13 inh) | MEKK2wt confirm inactive | MEKK2mut confirm inactive | MEKK3 confirm inactive
CCc1ccc(-c2nc(CN3CCC(C(=O)N4CCN(c5ccccc5)CC4)CC3)c(C)o2)cc1	MEKK2wt PB1 HTS 152.0 | MEKK2wt confirm inactive | MEKK2mut confirm inactive | MEKK3 confirm inactive
COc1ccc(CSc2nc(C)cc(C)c2S(C)(=O)=O)cc1	none
Cc1nonc1C(=O)N/N=C/c1ccc(O)cc1O	none
O=C(NN1CCOCC1)c1ccc(F)cc1	none
S=C(NCCN1CCOCC1)N/N=C/c1c2ccccc2cc2ccccc12	MEKK2wt PB1 HTS -2.0[inhibitor], MEKK3 PB1 HTS 1.0[inhibitor] | MEKK2wt confirm inactive | MEKK2mut confirm inactive | MEKK3 confirm inactive
CCNC(=S)NNC(=O)C1CCCCC1	MEKK2wt PB1 HTS 2.0[inhibitor], MEKK3 PB1 HTS 2.0[inhibitor] | MEKK2wt confirm inactive | MEKK2mut confirm inactive | MEKK3 confirm inactive
CN1CCN(c2nc(-c3ccccc3)nc(-c3ccccc3)c2C#N)CC1	MEKK2wt PB1 HTS 146 | MEKK2wt confirm inactive | MEKK2mut confirm inactive | MEKK3 confirm inactive
COC(=O)C1=C(C(=O)OC)C(c2cc(Cl)ccc2O)c2sc(=O)[nH]c2S1 (centres undefined)	none
NC(N)=N/N=C/c1ccccc1	none
CCc1nc2ccc(C(=O)N(C)CC(=O)Nc3cccc(F)c3)cc2nc1CC	none (no result: MEKK2wt PB1 HTS, MEKK3 PB1 HTS, MEKK2mut PB1 HTS)
Cc1ccccc1C(=O)N(C)c1ccccc1C(=O)NCc1ccccc1	none
Cc1ccc2c(C(=O)CN3CCCCC3CCO)c(C)[nH]c2c1 (centres undefined)	none
C#CCOCCOCCOCCNc1nc(N2CCN(C(=O)[C@H]([C@@H](C)CC)n3cc([C@@H](N)CO)nn3)CC2)nc(N2CCN(C(=O)[C@H](CCCCN)n3cc([C@@H](N)C(C)CC)nn3)CC2)n1 (some centres undefined)	none
O=C(NCc1cccs1)N[C@@H](Cc1ccccc1)C(=O)O	MEKK2wt PB1 HTS -2.0[inhibitor], MEKK3 PB1 HTS 1.0[inhibitor] | MEKK2wt confirm inactive | MEKK2mut confirm inactive | MEKK3 confirm inactive
O=[N+]([O-])c1cc(/C=N/Nc2nc3ccccc3[nH]2)c(O)cc1O	MEKK3 PB1 HTS 132 (no result: UBC13 inh) | MEKK2wt confirm inactive | MEKK2mut confirm inactive | MEKK3 confirm inactive
CCOc1ccc(C2=C/C(=C/c3cccnc3)C(=O)O2)cc1	MEKK3 PB1 HTS 82[inhibitor] | MEKK2wt confirm inactive | MEKK2mut confirm inactive | MEKK3 confirm 59
COc1ccc(CN2CCNC(=O)C2CC(=O)N(C)Cc2ccon2)c(F)c1 (centres undefined)	none
